Test results reported in PubChem BioAssay (NCI).
Compounds without any hit were thinned out: in the full panel of roughly 83,000, 20% have a hit.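 A percent growth of 40 corresponds to 60% growth inhibition; 0 means no net growth; -100 means all cells died. Active threshold: below 10.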 Activity calls are given as the source filed them.

Columns and labels:
Assay in all cases: NCI-60 one-dose screen, 48 h (100 = growth as untreated, 0 = no growth, -100 = all killed)
Details in all cases: 10 µM unless noted
[1] = system: HCT-15 colon
[2] = system: HT29 colon
[3] = system: SNB-75 CNS
[4] = system: SNB-19 CNS
[5] = system: U251 CNS
[6] = system: PC-3 prostate
[7] = system: SK-MEL-5 melanoma
[8] = system: UACC-62 melanoma
[9] = system: LOX IMVI melanoma
[10] = system: SK-MEL-28 melanoma

Measured: growth

CC(=O)N[C@@H](CCC(N)=O)C(=O)O
inactive: [1] 113% | [2] 95.6% | [3] 69.2% | [4] 126% | [5] 102% | [6] 74.5% | [7] 101% | [8] 98.2% | [9] 91.4% | [10] 101%

CCCCCc1c(C)[nH]c(/C=C2\N=C(c3ccc[nH]3)C=C2CC)c1C
active: [1] -83.5% | [2] -86.9% | [3] -81.4% | [4] -95.4% | [5] -95.3% | [6] -89.3% | [7] -96.5% | [8] -97.4% | [9] -90.7% | [10] -97.4%

CCN(CC)Cc1cc(Nc2ccnc3cc(Cl)ccc23)cc(-c2ccc(Cl)cc2)c1O
active: [3] -35.9% | [5] 0.662% | [7] -49.6% | [9] 0.179%
inactive: [1] 25.2% | [2] 22.7% | [4] 32.8% | [6] 25.2% | [8] 60.8% | [10] 46%

CC(=O)OC1Oc2cc(C)c(C)cc2-c2oc(=O)c(-c3ccc(F)cc3)cc21 (stereo not given)
inactive: [1] 46.6% | [2] 16.1% | [3] 77.9% | [4] 90.5% | [5] 53.5% | [6] 60.2% | [7] 55.2% | [8] 49.8% | [9] 60.2% | [10] 64.2%

CC(=O)OC1Oc2cc(C)c(C)cc2-c2oc(=O)c(-c3cc4ccccc4oc3=O)cc21 (stereo not given)
inactive: [1] 117% | [2] 110% | [3] 92.5% | [4] 116% | [5] 66.6% | [6] 91.9% | [7] 115% | [8] 102% | [9] 84.7% | [10] 152%

CCOC(=O)c1c(NC(=O)c2ccccc2)sc2c(O)c(CN(CC)CC)ccc12
inactive: [1] 15.7% | [4] 43.8% | [6] 22.8% | [8] 21.2% | [9] 13.3% | [10] 40%
active: [2] 2.28% | [3] -26.2% | [5] 1.72% | [7] -51.3%

Cc1nc([C@H]2CC[C@H]3[C@@H]4CCC5=CC(=O)CC[C@]5(C)[C@H]4CC[C@]23C)cs1
inactive: [1] 75.2% | [2] 62.2% | [3] 104% | [4] 91.3% | [5] 66% | [6] 19.6% | [7] 24.7% | [8] 59.4% | [9] 56.5% | [10] 93.4%

CCOC(=O)c1ccc(NCCC(=O)O)cc1
inactive: [1] 97.1% | [2] 96.8% | [3] 96% | [4] 105% | [5] 109% | [6] 91.7% | [7] 104% | [8] 102% | [9] 101% | [10] 107%

CC(=O)c1ccc(-n2c(-c3cc(-c4ccsc4)n[nH]3)n[nH]c2=S)cc1
inactive: [1] 96.5% | [2] 94.1% | [3] 91.2% | [4] 101% | [5] 102% | [6] 84.3% | [7] 101% | [8] 95.9% | [9] 99% | [10] 98.8%

COc1ccc([C@@H]2[C@@H](Oc3ccccc3)C(=O)N2c2cc(OC)c(OC)c(OC)c2)cc1F
inactive: [1] 12.7% | [3] 61.4% | [4] 19.9% | [6] 20.7% | [9] 14% | [10] 48.9%
active: [2] -6.94% | [5] 4.18% | [7] -15.1% | [8] 0.0629%

O=c1[nH]cnc2nc[nH]c12
inactive: [1] 107% | [2] 97.9% | [3] 90.8% | [4] 107% | [5] 103% | [6] 135% | [7] 102% | [8] 102% | [9] 98.4% | [10] 97.9%

CCOCC(O)(c1ccc(Cl)cc1)c1ccc(Cl)cc1
inactive: [1] 88.6% | [2] 81.4% | [3] 103% | [4] 106% | [5] 95.9% | [6] 88.8% | [7] 96.1% | [8] 87% | [9] 94.8% | [10] 108%

Nc1nc2ccc([C@@H]3Nc4ccc5[nH]ncc5c4[C@H]4[C@H]5CCC(C5)[C@H]43)cc2s1
active: [2] 5.7% | [3] -24.8% | [6] 6.63% | [8] -88.6%
inactive: [1] 29.7% | [4] 30.8% | [5] 23.8% | [7] 24.4% | [9] 40.7% | [10] 23.8%

Clc1ncnc2scc(C3COc4ccccc4O3)c12 (stereo not given)
inactive: [1] 79.8% | [2] 103% | [3] 65.2% | [4] 100% | [5] 90.4% | [6] 98.8% | [7] 90.4% | [8] 98.2% | [9] 41% | [10] 83.8%

Cc1cc(C)cc(CCCCCCCCCCCCCCCCCC(=O)O)c1
inactive: [1] 102% | [2] 110% | [3] 97.2% | [4] 115% | [5] 110% | [6] 106% | [7] 102% | [8] 106% | [9] 104% | [10] 119%

C=C1NC(=O)C(C(C)CC)NC(=O)C2CSCC(NC(=O)CCC(=O)O)C(=O)NC(Cc3ccccc3)C(=O)NC(C)C(=O)NC(CC(C)CC)C(=O)NC(C(=O)NC(Cc3ccccc3)C(=O)N3CCCC3C(=O)N2)C(C)OC(=O)C(CO)NC(=O)C(C(O)COC)N(C)C(=O)C(C(C)C)NC(=O)C(CC(C)CC)NC1=O (stereo not given)
inactive: [1] 15.8% [6 µM] | [3] 11.4% [6 µM] | [4] 21.3% [6 µM] | [5] 11.2% [6 µM] | [6] 22.1% [6 µM] | [8] 39.8% [6 µM] | [9] 15.1% [6 µM] | [10] 60.2% [6 µM]
active: [2] 4.74% [6 µM] | [7] -44.8% [6 µM]

Cc1ccc(-c2cnc3sc4ccc(Cl)cc4n23)cc1
inactive: [1] 100% | [2] 99.8% | [3] 93.9% | [4] 96.4% | [5] 105% | [6] 82.6% | [7] 95.6% | [8] 87.9% | [9] 94.2% | [10] 109%

COc1ccc(/C=C/C(=O)c2ccc(NC(=O)CSc3nnc(-c4ccc(OC)cc4)n3-c3ccccc3)cc2)cc1
inactive: [1] 96.4% | [2] 103% | [3] 91.7% | [4] 94.1% | [5] 87.1% | [6] 106% | [7] 95.1% | [8] 89.4% | [9] 102% | [10] 106%

CCCc1n(Cc2ccc3ccccc3c2)c2ccccc2[n+]1Cc1ccc2ccccc2c1
active: [1] 4.29% | [2] -72.2% | [3] -18.2% | [4] -76% | [5] -92.6% | [6] -22.8% | [7] -97.3% | [8] -89.2% | [9] -90.5% | [10] -53.6%

O=c1c2sc3ncc(Cl)cc3c2nnn1-c1cccc(Cl)c1
inactive: [1] 87.5% | [2] 75.9% | [3] 70.1% | [4] 98.2% | [5] 59.9% | [6] 82.7% | [7] 96.3% | [8] 96.8% | [9] 52.9% | [10] 90.5%

CCOC(=O)C(=CNc1ccccc1Cl)C(=O)OCC
inactive: [1] 88.2% | [2] 89.1% | [3] 108% | [4] 97.1% | [5] 94.5% | [6] 95.8% | [7] 77.1% | [8] 72.4% | [9] 95.8% | [10] 116%

COc1ccc(Br)c2ccccc12
inactive: [1] 110% | [2] 110% | [3] 93.7% | [4] 116% | [5] 114% | [6] 102% | [7] 107% | [8] 107% | [9] 101% | [10] 122%

Cc1cc(NC(=O)C2c3ccccc3C(=O)N(CC(C)C)C2c2cccs2)no1 (stereo not given)
inactive: [3] 61.4% | [4] 81.9% | [5] 21.2% | [7] 14.2%
active: [1] 7.04% | [2] -29.4% | [6] 9.17% | [8] -84.5% | [9] -85.3% | [10] -86.8%

CO[C@@]12[C@@H]3NC3CN1C1=C(C(=O)C(N)=C(C)C1=O)[C@@H]2COC(N)=O (stereo not given in full)
active: [2] -18.1% | [3] 2.19% | [7] -96% | [8] -15.9% | [9] -50.2%
inactive: [1] 26.4% | [4] 18.3% | [5] 13.4% | [6] 41.8% | [10] 23%

CC(CN1CCN(C)CC1)CN1c2ccccc2Sc2ccc(C(F)(F)F)cc21 (stereo not given)
inactive: [3] 45.5% | [4] 63.1% | [6] 31.3% | [10] 22.4%
active: [1] 6.79% | [2] -49.9% | [5] 1% | [7] -82.7% | [8] -40.4% | [9] -2.88%

O=C(/C=C/c1cc([N+](=O)[O-])ccc1Cl)c1ccccc1
inactive: [1] 110% | [2] 14.3% | [3] 67.7% | [4] 87.8% | [5] 46% | [6] 85.4% | [7] 87.3% | [8] 70.5% | [10] 104%
active: [9] -18.9%

CCN(C(=O)Nc1cccc2ccccc12)c1ccccc1
inactive: [1] 90.8% | [2] 103% | [3] 92.4% | [4] 102% | [5] 97.7% | [6] 85.9% | [7] 95.5% | [8] 80.5% | [9] 102% | [10] 112%
